# Results: PubChem BioAssay (NCI)
# About 83,000 compounds went through this panel and 20% of them were active in at least one assay; those are over-represented in the sample as a whole.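 The test compound was applied at a single concentration to cells in 96-well plates for 48 hours, and percent growth was recorded.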 Unmarked numbers belong to inactive results. Active and inactive are the calls of the source. Rule for the calls: active = growth percent below 10; inactive = the rest.
# Experiments:
# Experiment in all cases: NCI-60 one-dose screen, 48 h (100 = growth as untreated, 0 = no growth, -100 = all killed)
# Conditions in all cases: 10 µM unless noted
# [1] = system: SK-MEL-2 melanoma
# [2] = system: EKVX NSCLC
# [3] = system: SN12C renal
# [4] = system: UO-31 renal
# [5] = system: TK-10 renal
# [6] = system: ACHN renal
# [7] = system: CAKI-1 renal
# [8] = system: A498 renal
# [9] = system: CCRF-CEM leukemia
# [10] = system: MOLT-4 leukemia
Structure (SMILES),growth [1],growth [2],growth [3],growth [4],growth [5],growth [6],growth [7],growth [8],growth [9],growth [10]
COC(=O)c1cccc(NC(=O)c2ccc(-c3cccc(N)c3)o2)c1,98.3%,94.5%,94%,83%,125%,102%,91.3%,105%,71.7%,85.9%
COC[C@H](C)n1c(C2CCOCC2)nc2cnc3cc(-c4c(C)noc4C)c(OC)cc3c21,76.6%,59.7%,76.1%,19.5%,29.4%,43.7%,16.2%,5.12% (active),61.4%,42.2%
COc1ccc(S(=O)(=O)N2CCCCCC2)cc1NC(=O)c1[nH]c(C)c2c1CCCCC2=O,43.4%,38.4%,36.9%,12.1%,15.3%,25.2%,12.7%,-25.6% (active),33.7%,30.6%
CC(=O)NCC1c2c(n(C)c3c(Cl)c(Cl)ccc23)C(=O)NC1(C)C (stereo not given),103%,90.7%,85.5%,84.6%,89.5%,95.1%,77.4%,93%,107%,84.9%
CCOC(=O)c1csc(NC(=O)COc2cccc(/C=C3\CSc4ccccc4C3=O)c2)n1,-49.8% (active),-36.2% (active),74.8%,-35.1% (active),68.6%,45.5%,2.32% (active),115%,-61.3% (active),-50.9% (active)
COc1cc2nc(N3CCCC3)nc(Nc3ccccc3)c2cc1OC,-52.5% (active),28.3%,-53.5% (active),-53.5% (active),16.5%,-11.2% (active),-19% (active),40.6%,-11.4% (active),-24.7% (active)
CC1SC(c2ccc(N(C)C)cc2)N(NC(=O)C(O)(c2ccccc2)c2ccccc2)C1=O (stereo not given),104%,93.5%,110%,47.7%,89.4%,94%,91.2%,101%,65.1%,72%
Cc1ccc(NC(=O)C2CCC(CN3CCN(C)CC3)CC2)cc1Nc1nccc(-c2cccnc2)n1 (stereo not given),112%,97.6%,91.9%,83.3%,121%,94.9%,95.5%,89.6%,109%,89.8%
Cn1cccc1-c1nc2c3c(ccc2[nH]1)C(=O)c1ccccc1C3=O,91.4%,65.2%,91.9%,58.7%,98.7%,80.7%,96.3%,88.7%,78.9%,62.1%
O=C(Nc1ccccc1Cl)c1ccc(NC2=C(Cl)C(=O)N(C3CCCCC3)C2=O)cc1,104% [30 µM],98.5% [30 µM],97.6% [30 µM],75.8% [30 µM],88.5% [30 µM],78.9% [30 µM],20.5% [30 µM],123% [30 µM],39.6% [30 µM],40.8% [30 µM]
COc1cccc(-c2nc3sccn3c2-c2ccnc(NCCCNS(=O)(=O)c3cccc(F)c3)c2)c1,7.47% (active),31%,28.5%,11.4%,61.1%,20.7%,19.7%,64.4%,9.96% (active),3.29% (active)
O=C(/C=C/c1ccccc1)c1ccc(O)c(CN2CCN(c3cc4c(cc3F)c(=O)c(C(=O)O)cn4C3CC3)CC2)c1,22.8%,43.3%,8.48% (active),12.3%,62.7%,14.4%,20.6%,-18.4% (active),18.4%,35.8%
CCOc1cc2ncc(C#N)c(Nc3ccc(OCc4cccc(F)c4)c(Cl)c3)c2cc1NC(=O)CCCCC1CCSS1 (stereo not given),94.3%,78.5%,88.6%,55.8%,92.2%,91.3%,72%,70.1%,78.9%,78.5%
Cn1c(NCCc2ccc(O)c(O)c2)nc2c1c(=O)n(Cc1ccc(Cl)c(Cl)c1)c(=O)n2C,91.2%,81.2%,71.5%,34%,65.9%,41.8%,62.8%,98.4%,17.8%,11.8%
COc1ccc(C(=O)COc2ccc(/C=C3\COc4ccc(OC)cc4C3=O)cc2)cc1,68.1%,103%,100%,85.8%,105%,99.8%,99.1%,100%,7.46% (active),55.5%
